DUSP3 inh: inhibitors of human VHR1 phosphatase (DUSP3); recombinant VHR phosphatase, pNPP absorbance; inhibition, % at 13.3 µM; actives 0.52% (n = 290,000); AID 1654; in the data active = inhibition above about 50%
Target sequence (P51452 whole entry, looked up): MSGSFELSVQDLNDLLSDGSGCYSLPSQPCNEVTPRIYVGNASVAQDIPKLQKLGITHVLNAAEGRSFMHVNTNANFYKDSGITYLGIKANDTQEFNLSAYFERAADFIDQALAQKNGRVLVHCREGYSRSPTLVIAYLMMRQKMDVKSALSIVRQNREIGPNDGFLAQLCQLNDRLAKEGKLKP
SARS 3CLpro inh: SARS-CoV 3CLpro protease inhibition; P0C6X7; recombinant SARS-CoV 3CLpro, quenched FRET peptide cleavage; inhibition, % at 6 µM; actives 0.14% (n = 290,000); in the data active = inhibition above about 12%
MazEF act: increases E. coli MazEF RNase cleavage of RNA; P0AE70; FAM/BHQ RNA-DNA oligo cleavage fluorescence, 5 h; activation, % at 20 µM; actives 0.32% (n = 350,000); AID 504720; in the data active = activation above about 50%
Target sequence (P0AE70 whole entry, looked up): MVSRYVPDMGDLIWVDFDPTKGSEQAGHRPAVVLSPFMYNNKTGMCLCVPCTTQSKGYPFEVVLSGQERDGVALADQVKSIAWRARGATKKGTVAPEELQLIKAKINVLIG
BJeLR lethal: kills HRASV12-expressing BJeLR cells; BJeLR (HRASV12) viability, CellTiter-Glo ATP luminescence, 48 h; inhibition, % (concentration not given with the values); actives 0.17% (n = 300,000); in the data active = inhibition above about 50%
PfHsp40 rescue: compounds rescuing yeast from Plasmodium falciparum HSP40 toxicity | actives 0.68% (n = 340,000) | AID 504582 | growth rescue, % at 12.5 µM | S. cerevisiae expressing PfHsp40, growth rescue, ATP luminescence; in the data active = growth rescue above about 28%, passing the limit was not always enough;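 note: yeast W303a lacking pdr1 and pdr3 grown in galactose medium; growth measured after three days at 30 °C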
Vc quorum ag: quorum light induction in luxS cqsA deficient V. cholerae. V. cholerae BH1578 lux reporter, luminescence, 6 h. activation, % at 18.7 µM. actives 0.16% (n = 350,000). AID 588436; in the data active = activation mostly above about 9.7%, no sharp cut-off
Hits are given with their value; i = inactive; nt = no result shown. Compounds with a hit are over-represented: about 1.7% of the library has one in this group of screens.

SMILES | DUSP3 inh | SARS 3CLpro inh | MazEF act | BJeLR lethal | PfHsp40 rescue | Vc quorum ag
CNC(=O)c1ccc(NC(=O)/C=C/c2cccc(F)c2)cc1 | i | i | i | i | 114 | i
N#C/C(=C\c1ccc(-c2ccc(F)cc2)o1)C(=O)Nc1nc(-c2cccs2)cs1 | i | i | 128 | i | i | i
Cc1nn(C)c(C)c1CCC(=O)N1CCCC(C(=O)c2cccc(OC(C)C)c2)C1 (configuration not stated) | 51 | i | i | i | i | i
CC(C)/C=C1\CC/C(=C\c2ccc(N(C)C)cc2)C1=O | i | i | 419.4 | i | i | i
Nc1nc2nccc(-c3ccc(Cl)cc3)n2n1 | i | i | i | nt | 184.5 | i
CC(C)(C)c1ccc(C(O)c2ncc(-c3ccccc3F)[nH]2)cc1 (configuration not stated) | nt | nt | nt | nt | nt | i
CCOC(=O)C(=O)N(C)c1c(CC)nc2c(OCc3cc(Cl)cc(Cl)c3)cccn12 | nt | nt | nt | nt | nt | i
CCN(CC)c1ccc(Nc2nc(-c3cccnc3)cs2)cc1 | 56.9 | i | i | i | i | i
CC(C)n1nc(C(=O)Oc2cc(Cl)ccc2Cl)c2ccccc2c1=O | i | i | i | i | i | i
Cc1ccc(-c2csc(NCCn3c(C)nc4cc(C(F)(F)F)ccc43)n2)cc1 | nt | nt | i | nt | i | i
COc1ccc(-c2sc3ccccc3c2C#CCCO)cc1 | i | i | i | i | 41 | i
CC(=NNC(=S)N1CCCC1)c1ccccn1 | nt | nt | i | nt | nt | i
CCOC(=O)C1(C)CCN1C(=O)c1ccccc1C(F)(F)F (configuration not stated) | nt | nt | nt | nt | nt | i
CCOC(=O)CSc1ccc2ccccc2n1 | i | i | i | i | i | i
CCOC(=O)CN1C=C(c2ccc3ccccc3n2)C(C[N+](=O)[O-])c2ccccc21 (configuration not stated) | i | i | 233.1 | i | i | i
CCOc1ccc(N(CC(=O)Nc2c(C)n(C)n(-c3ccccc3)c2=O)S(=O)(=O)c2ccc(F)cc2)cc1 | i | i | i | i | i | i
Cn1c(O)c(N=Nc2ccc(F)cc2)c2ccccc21 | i | i | 337 | i | i | i
Cc1cccc(C(=O)O)c1NC(=O)Cc1cccc2ccccc12 | i | i | i | i | i | i
COc1cccc(N2CC(O)Cn3c2nc2c3c(=O)[nH]c(=O)n2C)c1 (configuration not stated) | 60.0 | i | i | i | i | i
CCCn1c(NC(=O)c2ccc(C)cc2)nc2ccccc21 | i | i | i | i | i | i
O=C(CCc1ccccc1)Nc1ncn[nH]1 | 52.7 | i | i | i | i | i
Cc1ccc(S(=O)(=O)Nc2ccc(O)c3ncccc23)cc1 | i | i | i | i | 188.5 | i
C=C(C)COc1ccc(-c2[nH]ncc2-c2ccccc2OC)c(O)c1 | i | i | i | i | i | i
Cc1oc(-c2ccccc2F)nc1CS(=O)(=O)CC(=O)NCCCN1CCc2ccccc2C1 | i | i | i | i | i | i
CCCS(=O)(=O)c1nnnn1-c1cccc(OC)c1 | i | i | i | i | 408 | i
SMILES | DUSP3 inh | SARS 3CLpro inh | MazEF act | BJeLR lethal | PfHsp40 rescue | Vc quorum ag
CC1CN(S(=O)(=O)c2cccc(-c3csc(-c4ccccc4)n3)c2)CC(C)O1 (configuration not stated) | i | i | 70 | i | i | i
O=C(N/N=C/C=C/c1ccco1)c1cccc([N+](=O)[O-])c1 | i | i | i | i | i | i
COc1ccc(OC(F)(F)F)cc1CC1(C)C(=O)Nc2ccc(-c3ccsc3)cc21 (configuration not stated) | nt | nt | nt | nt | nt | i
O=C(O)C1CCC(CNCc2ccccc2Cl)CC1 (configuration not stated) | 52 | i | i | i | i | i
Cc1cc(C)c(C#N)c(SCC(=O)c2cccs2)n1 | i | i | 109 | i | i | i
On1ccccc1=S | nt | nt | i | nt | 382 | i
CCc1ccc(OCC(=O)NNC(=S)NC(=O)C2CC2)c(Br)c1 | i | i | i | nt | 48 | i
Cc1ccc(C(=O)CN2C(=O)NC3(CCCCCC3)C2=O)c(C)c1 | nt | nt | i | i | i | i

Source: PubChem BioAssay (several laboratories)
